The values that follow come from PubChem BioAssay AID770 (SRMLSC, 2007).

The nature of this experiment: HT29 colon tumor cell growth inhibition, primary screen, imaging, high content imaging, 24 h, CellTiter-Glo (AID 770).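 For condensed nuclei: share of cells whose nuclear area falls below control median minus 1.5 SD.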 To be noted: HT29 cell number by imaging, at 10 µM, stronger effect = higher value; for condensed nuclei: measured here: percent cells with condensed nuclei. A general note: ATP-based viability assays read luminescence as a measure of living cells.
[1] abbreviates: measured here: ATP CellTiter-Glo viability.

Hit rate of the full screen: of about 3,300 compounds, fewer than 10 were called active.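 Rule for the calls: active = growth inhibition above 90% in viable cell count at a single dose; inactive = growth inhibition below 90%.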 Only a sample is shown.

Take `CCCCCC(=O)N1CC2(C)CN(C(=O)CCCCC)CC(C)(C1)C2=O`: the growth inhibition was -27.8% (inactive) and the condensed nuclei came to 1.67%. Moreover, the growth inhibition under setting [1] is -0.56%.
Consider `COc1cccc(CNc2ncc(Br)cc2Br)c1O`, for which the growth inhibition is 28.4% (inactive) and the condensed nuclei came out at 8.79%. Moreover, under setting [1], the growth inhibition is 3.03%.
For `COc1ccc(C2CC(=O)C(C=NCCN3CCOCC3)=C(O)C2)cc1` (centres undefined), in that order: 30% (inactive), 0.91% and -14.6%.
For `COc1ccccc1NC(=O)c1c(C)cc(=O)oc1C` the same measures were 2.52% (inactive), 1.89% and -2.65%.
Consider `CCOC(=O)C1=C(C)NC(SCC(=O)Nc2nc(C)cs2)=C(C#N)C1c1cccs1` (centres undefined), for which the growth inhibition was 7.8% (inactive) and the condensed nuclei was found to be 5.36%. Also, the growth inhibition under setting [1] was 22.8%.
For `CCCC(=O)N(Cc1cc2ccccc2[nH]c1=O)c1ccccc1OC`, in that order: 0.99% (inactive), 3.75% and 5.4%.
For `CSc1nncc(=O)[nH]1` the same measures were -17.8% (inactive), 1.83% and 10.8%.
As for `CC1CCc2cc(F)cc3c(O)c(C(=O)NCC4CCCO4)c(=O)n1c23` (centres undefined), the growth inhibition is 12.1% (inactive) and the condensed nuclei is 2.11%. Moreover, the growth inhibition under setting [1] is 11.9%.
For `O=C(NCc1ccccc1)c1ccc(=O)[nH]n1`, in that order: -5.75% (inactive), 3.79% and -8.23%.
For `Cc1ccc(NC(=O)Cn2nc(C)c3ccccc3c2=O)cc1`, in that order: -20% (inactive), 3.28% and -4.94%.
`Cc1nc2sc(C#N)c(N)c2c2c1CCCC2`: the growth inhibition was -26.7% (inactive) and the condensed nuclei was 1.98%. Further, the growth inhibition under setting [1] is -6.54%.
For `COC(=O)c1ccc(C2/C(=C(/O)c3ccc(OC)cc3)C(=O)C(=O)N2Cc2ccco2)cc1` (centres undefined), in that order: 26.5% (inactive), 4.2% and -0.21%.
For `O=C(c1ccco1)N1CCN(CCOCCOc2cccc3ccccc23)CC1`, in that order: -0.64% (inactive), 4.04% and -9.08%.
For the molecule `COC(=O)c1cc(Br)c(=O)n(Cc2cccnc2)c1`, the growth inhibition was 6.29% (inactive) and the condensed nuclei amounted to 1.99%. Further, the growth inhibition under setting [1] is -14.1%.
For `Cc1cccn2c(=O)c(/C=C(\C#N)S(=O)(=O)c3ccccc3)c(N3CCN(C)CC3)nc12`, in that order: 5.64% (inactive), 3.93% and 13.3%.
For `c1ccc(OCc2nn3c(C4CCCCC4)nnc3s2)cc1`, in that order: 0.33% (inactive), 2.15% and -3.2%.
On to `CC1CCN(c2[nH]c(=S)c(C#N)c3c2CCCC3)CC1`, for which the growth inhibition is 2.28% (inactive) and the condensed nuclei amounted to 1.9%. Also, the growth inhibition under setting [1] was -10.9%.
On to `COc1ccc(OC)c(C2NC(=O)c3sc(=S)n(-c4ccccc4)c3N2)c1` (centres undefined), for which the growth inhibition is 36.6% (inactive) and the condensed nuclei is 4.81%. Moreover, the growth inhibition under setting [1] was 16.9%.
For `N#CC1=C(SCC(=O)c2ccc(Cl)cc2)NC2=C(C(=O)CCC2)C1c1ccco1` (centres undefined) the same measures were 64.2% (inactive), 20.2% and 40%.
For `CCCCCCOc1ccc(C(=O)n2cnc(N)n2)cc1` the same measures were -1.14% (inactive), 1.48% and -15.8%.
For `COc1ccc(OC)c(N=C(C)C2=C(O)COC2=O)c1`, in that order: 23.1% (inactive), 1.86% and 7.81%.
Take `Cc1c(C)c2cc(Cl)c(O)c(CN3CCCC(C)C3)c2oc1=O` (centres undefined): the growth inhibition was 25.4% (inactive) and the condensed nuclei turned out to be 3.35%. Besides, under setting [1], the growth inhibition was -6.25%.
For the molecule `Cc1c(OCc2ccccc2)c(=O)ccn1Cc1ccccc1`, the growth inhibition is -0.34% (inactive) and the condensed nuclei amounted to 1.99%. Besides, under setting [1], the growth inhibition was found to be -10.9%.
Turning to `COc1ccc(C2Nc3ccccc3C(=O)N2Cc2ccco2)cc1CN1C(=O)c2ccccc2C1=O` (centres undefined), the growth inhibition was -35.2% (inactive) and the condensed nuclei stood at 3.89%. Moreover, the growth inhibition under setting [1] was -9.9%.
As to `COCc1[nH]nc2c1C(c1ccccc1OC)C(C#N)=C(N)O2` (centres undefined), the growth inhibition was 34.7% (inactive) and the condensed nuclei worked out at 3.93%. Besides, under setting [1], the growth inhibition was -0.21%.
As to `CN(CCOC(=O)c1cccc(Br)c1)C(C)(C)C`, the growth inhibition was 6.82% (inactive) and the condensed nuclei is 2.48%. Besides, the growth inhibition under setting [1] is 3.02%.
With `CC(C)Nc1nc(NC(C)C)nc(N(C)n2cnnc2)n1`, the growth inhibition is -12.4% (inactive) and the condensed nuclei was 2.84%. Besides, under setting [1], the growth inhibition was found to be -9.08%.
`CC(C)c1ccc(O)c(N)c1`: the growth inhibition was -26.1% (inactive) and the condensed nuclei was 5.48%. Also, the growth inhibition under setting [1] is 2.95%.
For `CCOC(=O)N1CCN(c2ncnc3c2cnn3-c2ccc(OC)cc2)CC1`, in that order: 17% (inactive), 3.96% and 5.78%.
As to `Cc1ccc2[nH]c3c(N4CCCCCC4)ncnc3c2c1`, the growth inhibition was 74.2% (inactive) and the condensed nuclei turned out to be 5.98%. Further, the growth inhibition under setting [1] was 38.6%.
For `C=CCN=C(C)C1=C(O)CCC1=O` the same measures were -21.7% (inactive), 1.55% and -5.99%.
For `COc1ccc(OC)c(C2/C(=C(/O)c3ccccc3)C(=O)C(=O)N2Cc2ccco2)c1` (centres undefined) the same measures were 11.9% (inactive), 4.83% and -6.75%.
For `CCCc1nc2n[nH]c(N)c2c2c1CCCC2`, in that order: 3.73% (inactive), 3.31% and 6.01%.
Turning to `CCN(CC)c1ccc2cc(C(=O)Nc3ccccn3)c(=O)oc2c1`, the growth inhibition is 6.44% (inactive) and the condensed nuclei was 2.75%. In addition, the growth inhibition under setting [1] was found to be -4.18%.
For `CC12CN3CC(C)(CN(C1)C3c1ccc(Cl)cc1Cl)C2O` (centres undefined) the same measures were 15% (inactive), 2.07% and 0.64%.
For `Cc1cc(N2C(=O)C(=O)/C(=C(/O)c3ccccc3)C2c2cccs2)no1` (centres undefined), in that order: -3.8% (inactive), 2.92% and -3.1%.
For `N#C/C(C(=O)NCc1ccco1)=C1/SC(Cc2ccc(F)cc2)C(=O)N1c1ccccc1` (centres undefined) the same measures were 16.5% (inactive), 7.66% and -3.7%.
In the case of `CN(C)CCCN1c2ccccc2Sc2ccc(Cl)cc21`, the growth inhibition was 37.5% (inactive) and the condensed nuclei turned out to be 5.79%. For the same molecule, the growth inhibition under setting [1] was 25.5%.
